# p53 reactivator: qHTS assay for re-activators of p53 using a Luc reporter; H1299 p53-A138V BP100-luciferase reporter, luminescence, 24 h; hit rate 0.063% among 320,000; AID 504706, 2011; Potency, µM (titrated, usually from 92.2 µM), without a hit: top-dose activity change, positive = activation, most hits filed as activators; note: % of control where 0% means no effect; nearly all actives have a fitted effect of over 45% in size
#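 p53-null H1299 cells stably carrying temperature-sensitive p53-A138V and a BP100-luciferase reporter were pinned with compounds (4-point, 1:5 series) and held 24 hrs at 37 deg C. Luminescence was read 10 min after detection reagent.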
# FLuc counter: qHTS profiling assay for firefly luciferase inhibitor/activator using purifed enzyme and Km concentrations of substrates (counterscreen for miR-21 project); Luciferin 4-monooxygenase (Photinus pyralis), P08659; purified FLuc, Km substrates, luminescence inhibition; Potency, µM (titrated, usually from 57.5 µM), for the others: at the highest dose activity change, negative = inhibition, most hits filed as inhibitors; hit rate 6.9% among 360,000;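 note: plate controls were vehicle for no effect and reference inhibitor for full effect; nearly all actives have a fitted effect of over 55% in size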
# Target sequence (P08659 whole entry, looked up): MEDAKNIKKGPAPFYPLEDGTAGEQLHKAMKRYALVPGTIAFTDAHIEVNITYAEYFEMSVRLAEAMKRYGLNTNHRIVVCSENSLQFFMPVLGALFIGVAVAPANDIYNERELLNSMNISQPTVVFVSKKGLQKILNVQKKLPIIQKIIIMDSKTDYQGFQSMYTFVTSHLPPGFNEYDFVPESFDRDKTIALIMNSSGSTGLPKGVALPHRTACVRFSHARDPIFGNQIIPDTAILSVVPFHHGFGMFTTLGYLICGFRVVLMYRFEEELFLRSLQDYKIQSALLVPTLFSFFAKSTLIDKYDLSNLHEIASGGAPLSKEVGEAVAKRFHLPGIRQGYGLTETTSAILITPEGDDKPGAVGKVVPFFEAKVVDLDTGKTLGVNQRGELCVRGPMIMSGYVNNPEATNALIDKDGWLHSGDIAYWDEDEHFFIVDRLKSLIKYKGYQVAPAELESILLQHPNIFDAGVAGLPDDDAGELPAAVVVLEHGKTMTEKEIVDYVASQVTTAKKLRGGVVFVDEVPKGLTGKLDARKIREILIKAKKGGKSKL
#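 Purified P. pyralis luciferase, 10 nM final, with Km-level 10 uM D-luciferin and 10 uM ATP in 50 mM Tris acetate pH 7.5, 10 mM Mg acetate, 0.01% Tween-20, 0.05% BSA; 6-point qHTS titration about 60 µM downward; luminescence read.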
# Rab9 promoter act: qHTS Assay for Rab9 Promoter Activators. AID 485297, 2010. Huh7 Rab9 promoter-luciferase reporter, luminescence, 24 h. hit rate 2.8% among 320,000. Potency, µM (series often up to 9.22 µM), for the others: at the top dose activation, negative = inhibition, most hits filed as activators; note: % of control where 0% means no effect; nearly all actives have a fitted effect of over 60% in size
#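 Steps: seed 1500 Huh7 Rab9-luc cells per well, rest 2 h at 37 °C; add compound in DMSO; incubate 24 h; add luciferase reagent, 10 min ambient; read luminescence.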
# NPC1 prom act: qHTS Assay for NPC1 Promoter Activators. Huh7 NPC1 promoter luciferase reporter, 24 h. Potency, µM (doses to about 9.22 µM), inactives show at the top dose activation, actives largely listed as activators. hit rate 2.4% among 320,000. AID 485313, 2010; note: % of control where 0% means no effect; nearly all actives have a fitted effect of over 60% in size
#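 Stably transfected Huh7 (NPC1 promoter→luciferase), 1500 cells/well in Opti-MEM + 10% FBS, 2 h settle, then compound 24 h at 37 °C. Luminescence after 10 min with Amplite reagent.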
# SMN2 splice up: qHTS Assay for Enhancers of SMN2 Splice Variant Expression | HEK293 SMN2-luciferase splicing reporter, luminescence, 30-36 h | Potency, µM (doses to about 46.1 µM), inactives show top-dose activity change, positive = activation, usual class: activators | hit rate 2.8% among 210,000 | AID 1458, 2008; note: % of control where 0% means no effect; nearly all actives have a fitted effect of over 55% in size
#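 qHTS luciferase splicing reporter: luminescence rises when SMN2 exon 7 is included in transfected HEK293 cells. Compound exposure lasted 30-36 h at 37C, with 4.5 mM final sodium butyrate as control, followed by a ONE-Glo read.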
# ELG1 genotox: qHTS screen for small molecules that induce genotoxicity in human embryonic kidney (HEK293T) cells expressing luciferase-tagged ELG1; hit rate 1.3% among 330,000; Potency, µM (top dose mostly 46 µM), for the others: at the highest dose activity change, positive = activation, usual class: activators; HEK293T ELG1-luciferase reporter, luminescence, 16 h; note: % of control where 0% means no effect; nearly all actives have a fitted effect of over 60% in size
#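 ELG1-luciferase HEK293T cells, 2,000/well; compound pinned in; 16 hr, 37 °C, 5% CO2; ONE-Glo, 30 min RT; luminescence on CCD imager.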
# Active calls of the source: *; ? = inconclusive; . = no result shown; [ ] = another dose, or the depositor's remark. Only some compounds are listed: those with a hit (about 7.4% of all), similar ones and a draw of the others. Calls come from the whole dose curve; as a rule, active = well fitted curve in the direction sought with a large enough effect; inconclusive = small, poorly fitted or top-dose-only effect, or another doubt; inactive = no such curve, though single readings can be large; an effect the other way counts as inactive or inconclusive. Potency is the fitted concentration of half-maximal effect.
SMILES,p53 reactivator,FLuc counter,Rab9 promoter act,NPC1 prom act,SMN2 splice up,ELG1 genotox
Cc1cccc(N2CCN(C(=O)CCc3nnc4n(CC(C)C)c(=O)c5ccccc5n34)CC2)c1C,.,-13%,.,.,-6%,.
COc1ccc2c(c1)c(=O)oc1cc(O)ccc12,2%,?,10%,2%,.,12%
COc1ccc(N(Cc2cccs2)C(=O)COc2ccc(C(C)C)cc2)cc1,.,-1%,.,.,.,.
Cc1cc(=O)n2nc(-c3ccc(C(F)(F)F)cc3)sc2n1,21%,?,?,?,11µM*,4µM*
Cc1csc(NC(=O)C2CCCC2)n1,?,-25%,23%,18%,28%,?
O=[N+]([O-])c1cccc(CSC2=NCCN2S(=O)(=O)c2ccccc2)c1,5%,-2%,-4%,-1%,.,-11%
Cc1ccc(-c2cc(C(=O)N3CCOCC3)c3ccccc3n2)cc1,3%,11µM*,18%,7%,13%,25%
Cc1ccc(NC(=S)Nc2ccccn2)cc1C,21%,17µM*,?,18%,.,16%
Cc1ccc(Cn2cc(/C=C(/C#N)C(=O)Nc3cccc(Cl)c3)c3ccccc32)cc1,.,-6%,.,.,-4%,.
Cc1ccc(-c2cc(C(=O)N(Cc3ccc(C(C)(C)C)cc3)Cc3ccco3)no2)cc1,.,5%,.,.,.,.
COc1ccccc1/C=C/c1ccc2cccc(O)c2n1,?,4.8µM*,?,?,.,21µM*
Cc1ccc2nc(-c3sc4nc(C)cc(C)c4c3N)[nH]c2c1,?,0.34µM*,?,21%,2.5µM*,?
CCOC(=O)c1c(NC(=O)c2ccc(OCC)c(Br)c2)sc2c1CCCC2,.,-3%,.,.,10%,.
Cc1ccc2nc(NC(=O)c3ccc4ncsc4c3)sc2c1,?,0.95µM*,1.3µM*,1.6µM*,7.1µM*,2.9µM*
COc1cccc(/C=C2\SC(=S)N(C(C(=O)O)c3ccccc3)C2=O)c1OC (stereo not given),0%,?,-4%,0%,.,0%
c1ccc2nc(CC[C@@H]3CCCCN3)ccc2c1,.,.,.,.,19%[9.22 µM],.
Cc1ccc(C(=O)NCCOc2ccc(Cl)cc2)cc1,7%,24µM*,18%,?,.,?
COC(=O)c1ccc(NC(=S)Nc2ccccn2)cc1,?,?,1.8µM*,2.8µM*,11µM*,?
CCOc1ccc2oc(C(=O)OCC(=O)NCC3CCCO3)c(C)c2c1 (stereo not given),-4%,-16%,12%,8%,.,-1%
NC(=O)C1CCN(C(=O)C2CC(=O)N(c3ccc(F)cc3)C2)CC1 (stereo not given),5%,1%,-1%,1%,.,1%
CCOc1cccc(/C=C/c2ccc3cccc(O)c3n2)c1OC,13µM*,4.8µM*,12%[1.84 µM],3.2µM*,.,21µM*
CC(=O)Nc1nnc(SCc2ccc(C(=O)Nc3ccccc3F)cc2)s1,5%,4%,14%,-5%,-17%,9%
COc1cc(OC)c2c(=O)cc(-c3cccnc3)oc2c1,7%,?,1%,-3%,.,?
CC(=O)COc1ccc2cc(-c3ccccc3)c(=O)oc2c1,13%,?,1µM*,1.1µM*,.,?
Cc1cccc(NC(=O)c2ccc(Cl)c(S(=O)(=O)N3CCCCC3)c2)n1,10%,2%,18%,10%,.,-5%
SMILES,p53 reactivator,FLuc counter,Rab9 promoter act,NPC1 prom act,SMN2 splice up,ELG1 genotox
Oc1ccc(/C=N\Nc2nncc(-c3ccccc3)n2)cc1,11%,?,-8%,-6%,.,?
O=C1COc2ccc(-c3cc(-c4ccccc4)c4c(n3)-c3cc(Cl)ccc3OC4)cc2N1,.,3%,.,.,1%,.
CCn1c(=O)c(=O)[nH]c2c(=O)oc3ccc(S(=O)(=O)Nc4ccccc4)cc3c21,0%,1%,2%,1%,.,-2%[9.26 µM]
CC(=O)NC12CC3CC(C1)CC(C(=O)Nc1nc4ccc(F)cc4s1)(C3)C2,-21%,13µM*,?,?,.,-1%
O=C(CN1CCCCC1)Nc1ccc(N2CCCCCC2)cc1,2%,-18%,1%,-2%,-5%,0%
CC(OC(=O)c1cccc(-n2cnnn2)c1)C(=O)Nc1ccc(F)cc1 (stereo not given),-8%,-2%,-3%,1%,.,-9%
COc1ccccc1CN1CC(C(=O)N2CCCCO2)CCC1=O (stereo not given),18%,?,?,26%,.,?
CSC(C(=O)c1cc2ccccc2o1)c1ccccc1 (stereo not given),19%,?,3.2µM*,?,.,9%
COc1ccc(/C=C/C(=O)NC(=S)Nc2ccc(S(=O)(=O)Nc3cc(C)on3)cc2)cc1,9%,15µM*,-1%,-7%,.,4%
Cc1ccccc1C(=O)O/N=C(\N)Cc1cccs1,?,12µM*,?,?,.,?
CC(=O)Nc1ccccc1OCC(=O)c1cc(C)n(Cc2cccs2)c1C,?,?,-22%,-17%,-109%,10µM*
Cn1cnnc1SCC(=O)Nc1ccc(Oc2ccccc2)cc1,-1%,?,10%,7%,.,1%
COCc1c(C(=O)OCC(=O)NCc2ccco2)oc2ccccc12,0%,.,.,.,.,0%
N/C(=N\OC(=O)C1CCCCC1)c1ccc(Cl)cc1,8%,11µM*,9%,20%,.,?
O=C(CSc1nc2ccccc2o1)Nc1ccc(Cl)cc1,21%,3%,-2%,-1%,11%,?
O=C(Nc1ccc(NC(=O)c2cccnc2Cl)cc1)c1cccc(Cl)c1,-3%,-4%,25%,28%,.,15%
OC1c2ccccc2-c2nc3ccccc3cc21 (stereo not given),.,.,.,.,14µM*,.
Cc1cc(C(=O)Nc2ccc3c(c2)OCO3)cs1,?,4.8µM*,1.3µM*,1.8µM*,13µM*,7.3µM*
N/C(=N\OC(=O)/C=C/c1ccccc1Cl)c1ccncc1,?,0.85µM*,0.71µM*,1.3µM*,1.4µM*,6%
COc1ccccc1N1CCN(/N=C/c2cccc(OC)c2O)CC1,5%,7.6µM*,?,?,25µM*,?
CCc1ccc(NC(=O)c2ccc3ncsc3c2)cc1,10%,2.7µM*,3.5µM*,1.4µM*,8.9µM*,?
Cn1c(=O)cc(OCCCC(=O)NCc2ccco2)c2ccccc21,-15%,-2%,-4%,-8%,10µM*,18µM*

# Screening results as filed in PubChem BioAssay.
